Test [1] is described as follows: qHTS for Inhibitors of Plasmodium falciparum (7G8) proliferation (AID 504316). Note: nearly all actives have a fitted effect of over 65% in size. Note: potency is the fitted concentration of half-maximal effect. An outline of the steps:
(§1)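 Parasite growth measured as SYBR Green DNA fluorescence (ex 485, em 535 nm) after overnight lysis following 72 h culture at 37 °C, 0.3% parasitemia, 2.5% hematocrit. Values normalized against DMSO and 0.29 uM artemisinin controls, with plate-stack correction.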
(Quantitative high-throughput screening tests each substance at several concentrations.)

Test [2] in a line: qHTS for Inhibitors of Plasmodium falciparum (HB3) proliferation (AID 504318). Note: nearly all actives have a fitted effect of over 60% in size. Note: potency is the fitted concentration of half-maximal effect. An outline of the steps:
as §1

Test [3] deals with Atrial natriuretic peptide receptor 1 (Homo sapiens) (UniProt P16066). The experiment in a line: Natriuretic polypeptide receptor (hNpr1) antagonism - Pilot CMLD screen (AID 1347052; calls by dose curve;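 note: HEK293 cells with hNpr1 stimulated by hNppA peptide at 0.1 nM; cGMP level read as GloSensor luciferase luminescence after agonist stimulation; series mostly up to about 9.2 µM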).
Test [4] in a line: qHTS for Inhibitors of Plasmodium falciparum (CP250) proliferation (AID 504320). Note: potency is the fitted concentration of half-maximal effect. In a few lines: as §1

Our source for the Potency values is PubChem BioAssay (NCATS).

Results filed as inconclusive are left out. Unmarked numbers belong to inactive results. Calls of active or inactive are those of the source. Unless noted, calls come from the whole dose curve; as a rule, active = well fitted curve in the direction sought with a large enough effect; inconclusive = small, poorly fitted or top-dose-only effect, or another doubt; inactive = no such curve, though single readings can be large; an effect the other way counts as inactive or inconclusive.

Atrial natriuretic peptide receptor 1 (Homo sapiens), sequence (P16066 whole entry, looked up): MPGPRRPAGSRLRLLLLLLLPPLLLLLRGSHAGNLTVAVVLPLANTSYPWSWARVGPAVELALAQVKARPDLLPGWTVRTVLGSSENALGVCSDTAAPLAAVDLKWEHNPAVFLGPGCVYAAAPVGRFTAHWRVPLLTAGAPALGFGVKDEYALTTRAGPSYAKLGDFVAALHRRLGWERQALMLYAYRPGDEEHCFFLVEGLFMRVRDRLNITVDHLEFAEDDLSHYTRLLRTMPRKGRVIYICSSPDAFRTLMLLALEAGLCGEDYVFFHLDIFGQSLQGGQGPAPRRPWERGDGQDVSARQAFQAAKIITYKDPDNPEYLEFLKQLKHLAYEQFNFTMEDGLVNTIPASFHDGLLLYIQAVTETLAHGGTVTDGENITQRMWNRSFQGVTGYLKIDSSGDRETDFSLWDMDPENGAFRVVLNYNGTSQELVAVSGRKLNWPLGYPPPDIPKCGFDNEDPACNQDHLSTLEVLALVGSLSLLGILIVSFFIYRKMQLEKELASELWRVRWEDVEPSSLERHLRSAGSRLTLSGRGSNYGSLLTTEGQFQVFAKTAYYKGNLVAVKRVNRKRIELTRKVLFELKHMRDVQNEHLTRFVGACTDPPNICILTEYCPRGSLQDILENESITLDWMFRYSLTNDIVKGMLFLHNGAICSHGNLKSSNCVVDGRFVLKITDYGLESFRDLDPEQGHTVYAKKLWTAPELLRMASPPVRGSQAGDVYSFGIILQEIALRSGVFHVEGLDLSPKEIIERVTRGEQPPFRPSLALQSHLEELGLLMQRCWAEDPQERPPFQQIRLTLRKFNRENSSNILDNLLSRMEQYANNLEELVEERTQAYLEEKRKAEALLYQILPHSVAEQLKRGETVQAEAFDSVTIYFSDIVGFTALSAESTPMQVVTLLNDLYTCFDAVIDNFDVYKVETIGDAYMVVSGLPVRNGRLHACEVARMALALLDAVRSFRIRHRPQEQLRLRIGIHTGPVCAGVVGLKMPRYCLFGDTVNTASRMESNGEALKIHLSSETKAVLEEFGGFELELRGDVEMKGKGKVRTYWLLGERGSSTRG

In the case of `C=CC1=C2C=C(C3CC3)N(CCOC)C=C2C(=O)C(C)(OC(=O)c2ccco2)C1=O` (stereo unspecified), the Potency result in test [1], in test [2] and in test [3] was “inactive” each time.
Regarding `COC(=O)C1=C(C)N(Cc2ccccc2)C(=NCC(C)C)NC1c1cccc(F)c1` (stereo unspecified), the Potency result in test [1], in test [2] and in test [3] was “inactive” each time.
Regarding `CC1=CC[C@@H](C)O[C@@]2(C1)C(=O)Nc1cccc(Br)c12`, the Potency result in test [1], in test [2], in test [4] and in test [3] was “inactive” throughout.
As to `Cc1ccccc1Nc1oc(-c2ccccc2)nc1C(C)(C)C`, the Potency is 1900 nM (active) in test [1] and 1690 nM (active) in test [2]. For the same compound, the Potency entry in test [3] is “inactive”.
In the case of `CCN1C(N(C)CCc2ccc(Br)cc2)=NC(c2ccccc2)C(C(=O)OC)=C1C` (stereo unspecified), the Potency entry in test [1], in test [2] and in test [3] was “inactive” each time.
`COc1ccc(O[C@H]2C=C[C@@H](c3ccccc3)O[C@H]2COC(=O)CCC(C)=NO[C@H](C)CN2CCCc3nc(C)c(C)cc32)cc1`: the Potency in test [1] is 1900 nM (active). Moreover, the Potency entry in test [3] was “inactive”.
`CC1(C)CC(=O)C2=C(C1)O[C@@]1(CCCCN3C(=O)c4ccccc4C3=O)Cc3ccccc3[C@H]2O1`: the Potency in test [1] and in test [2] was 1510 nM (active) throughout. The Potency result in test [3] was “inactive”.
For `C[C@H]1[C@@H](C(=O)N2CCCC2)CC(=NOCc2ccccc2)C(=NOCc2ccccc2)C[C@H]1c1ccccc1`, the Potency in test [1] is 478 nM (active); in test [2], 1690 nM (active). Also, the Potency entry in test [4] and in test [3] was “inactive” in each case.
With `C#CCN1C(=O)[C@]2(O[C@H](C)CC3=CCCC32)c2c(Br)cccc21` (stereo partly specified), the Potency result in test [1], in test [2], in test [4] and in test [3] was “inactive” throughout.
In the case of `C[C@@H]1CC2=CCCC2[C@]2(O1)C(=O)N(CC1CC1)c1cccc(Br)c12` (stereo partly specified), the Potency entry in test [1], in test [2], in test [4] and in test [3] was “inactive” each time.
In the case of `CC(C)OC(=O)[C@H](C)NC(=O)N1CCc2nc(COc3ccccc3)c3c(c2C1)CO[C@@H](C)C3`, the Potency in test [1] is 1350 nM (active); in test [2], 2620 nM (active). For the same compound, the Potency entry in test [4] and in test [3] was “inactive” in each case.
As for `CCCNC(=O)OC[C@H]1O[C@H](CCON=C(C)CCN2CCCCc3nc(C)c(C)cc32)C=C[C@H]1Oc1ccc(OC)cc1`, the Potency is 1900 nM (active) in test [1] and 2820 nM (active) in test [2]. In test [3], the Potency entry was “inactive”.
On the same counts, the results for `C=CCN=C1NC(c2cccc(C(F)(F)F)c2)C(C(=O)OC)=C(C)N1Cc1ccccc1` (stereo unspecified) are “inactive”, “inactive” and “inactive”.
Take `COC1=C[C@H](C(=O)NCCNC(C)=O)[C@@]2(C)Cc3ccccc3[C@@H]2CC1=O`: the Potency result in test [1], in test [2], in test [4] and in test [3] was “inactive” in each case.
With `CC(C)(C)Nc1oc(-c2ccccc2)nc1C=Cc1ccccc1`, the Potency in test [1] was 1510 nM (active); in test [2], 1690 nM (active). In addition, in test [3], the Potency result is “inactive”.
For the compound `C=CCOC(=O)N[C@@H](c1ccccc1)[C@@H](C)[N+](=O)[O-]`, the Potency result in test [1], in test [2], in test [4] and in test [3] was “inactive” throughout.
As to `COC(=O)C1=C(C)N(Cc2ccccc2)C(=NCCCCO)NC1c1cccc(F)c1` (stereo unspecified), the Potency result in test [1], in test [2], in test [4] and in test [3] was “inactive” in each case.
Regarding `COc1ccc(-c2nc3c(c4c2C[C@H](c2ccccc2)OC4)CN(C(=O)N[C@@H](C)C(=O)OC(C)C)CC3)c(C)c1`, the Potency in test [1] was 1510 nM (active); in test [2] it was 1650 nM (active). Further, the Potency entry in test [4] and in test [3] was “inactive” in each case.
As to `COc1ccccc1C=CC1=CC2(C)CC1(C)C(c1ccccc1OC)CC2=O` (stereo unspecified), the Potency in test [1] and in test [2] was 1690 nM (active) throughout. The Potency result in test [3] was “inactive”.
Turning to `CC(=O)Nc1ccc(S(=O)(=O)N2CCc3nc(-c4ccccc4)c4c(c3C2)CO[C@@H](C)C4)cc1`, the Potency entry in test [1], in test [2], in test [4] and in test [3] was “inactive” throughout.
Consider `COC(=O)C1=C(C)N(Cc2ccccc2)C(=NCC2CC2)NC1c1ccc(Br)cc1` (stereo unspecified), for which the Potency entry in test [1], in test [2] and in test [3] was “inactive” throughout.
Consider `COC(=O)C1=C(C)N(Cc2ccccc2)C(=NCCc2ccc([N+](=O)[O-])cc2)NC1c1cccc(F)c1` (stereo unspecified), for which the Potency in test [1] was 2690 nM (active). Besides, the Potency result in test [2] and in test [3] was “inactive” throughout.
Consider `CCN1C(=NCc2ccc(OC)cc2)NC(c2ccccc2)C(C(=O)OC)=C1C` (stereo unspecified), for which the Potency entry in test [1], in test [2], in test [4] and in test [3] was “inactive” each time.
`CC(=O)OC[C@H]1O[C@H](C#Cc2ccccc2)C=C[C@@H]1OC(C)=O`: the Potency result in test [1], in test [2], in test [4] and in test [3] was “inactive” in each case.
Turning to `CCc1cc2c(nc1CC)CCN(CCC(C)=NOC[C@H]1O[C@H](c3ccccc3)C=C[C@H]1Oc1ccc(OC)cc1)C2`, the Potency in test [1] was 1690 nM (active). For the same compound, the Potency entry in test [3] was “inactive”.
In the case of `COc1cc2c(cc1OC)[C@@H]1O[C@](CCCCN3C(=O)c4ccccc4C3=O)(C2)Oc2cc(C)n(Cc3ccccc3)c(=O)c21`, the figures for the Potency in test [1], in test [2] and in test [4] were 1510 nM (active), 1690 nM (active) and 1690 nM (active), respectively. In addition, the Potency entry in test [3] was “inactive”.
As for `COC(=O)[C@@H]1CC[C@H](C)[C@@H](c2ccc(C)cc2)N1C(=O)c1ccc(C=NOC[C@H]2O[C@H](c3ccccc3)C=C[C@H]2Oc2ccc(OC)cc2)cc1`, the Potency entry in test [1] and in test [3] was “inactive” in each case.
Consider `COC(=O)C1=C(C(=O)OC)[C@@H]2N(Cc3ccccc3)c3ccccc3[C@@]23C[C@@H](CO)N(C(=O)CC(C)C)C3=N1`, for which, in test [1], the Potency is 1690 nM (active). For the same compound, the Potency result in test [3] is “inactive”.
Regarding `COc1ccc2c(c1)O[C@@H](c1ccc3c(c1)OCO3)[C@H](OC(=O)Nc1cc(OC)c(OC)c(OC)c1)C2=O`, the Potency in test [1] is 1690 nM (active). Besides, the Potency result in test [4] and in test [3] was “inactive” in each case.
